# Measured values taken from ChEMBL document CHEMBL3988442, “University of Dundee, Small-Polar-MMV Screening Library” (2021).
# For some assays here: Results with a measured potency or affinity are listed apart.
# Key:
# Design in all cases: scale not given: direction of the effect not stated beside the values
# [1] = target: Protein translocase subunit SecA (Escherichia coli (strain K12)) (UniProt P10408); assay: Assay to Identify E. coli SecA ATPase Inhibitors; assay type: functional; conditions: 30 µM
# [2] = target: T1, Ubiquitin-activating enzyme e1, putative (Leishmania donovani (strain BPK282A1)) (UniProt E9BSI1); assay: Leishmania donovani Ubiquitin Activating Enzyme (LdE1); assay type: functional; conditions: 30 µM
# T1 sequence (whole entry): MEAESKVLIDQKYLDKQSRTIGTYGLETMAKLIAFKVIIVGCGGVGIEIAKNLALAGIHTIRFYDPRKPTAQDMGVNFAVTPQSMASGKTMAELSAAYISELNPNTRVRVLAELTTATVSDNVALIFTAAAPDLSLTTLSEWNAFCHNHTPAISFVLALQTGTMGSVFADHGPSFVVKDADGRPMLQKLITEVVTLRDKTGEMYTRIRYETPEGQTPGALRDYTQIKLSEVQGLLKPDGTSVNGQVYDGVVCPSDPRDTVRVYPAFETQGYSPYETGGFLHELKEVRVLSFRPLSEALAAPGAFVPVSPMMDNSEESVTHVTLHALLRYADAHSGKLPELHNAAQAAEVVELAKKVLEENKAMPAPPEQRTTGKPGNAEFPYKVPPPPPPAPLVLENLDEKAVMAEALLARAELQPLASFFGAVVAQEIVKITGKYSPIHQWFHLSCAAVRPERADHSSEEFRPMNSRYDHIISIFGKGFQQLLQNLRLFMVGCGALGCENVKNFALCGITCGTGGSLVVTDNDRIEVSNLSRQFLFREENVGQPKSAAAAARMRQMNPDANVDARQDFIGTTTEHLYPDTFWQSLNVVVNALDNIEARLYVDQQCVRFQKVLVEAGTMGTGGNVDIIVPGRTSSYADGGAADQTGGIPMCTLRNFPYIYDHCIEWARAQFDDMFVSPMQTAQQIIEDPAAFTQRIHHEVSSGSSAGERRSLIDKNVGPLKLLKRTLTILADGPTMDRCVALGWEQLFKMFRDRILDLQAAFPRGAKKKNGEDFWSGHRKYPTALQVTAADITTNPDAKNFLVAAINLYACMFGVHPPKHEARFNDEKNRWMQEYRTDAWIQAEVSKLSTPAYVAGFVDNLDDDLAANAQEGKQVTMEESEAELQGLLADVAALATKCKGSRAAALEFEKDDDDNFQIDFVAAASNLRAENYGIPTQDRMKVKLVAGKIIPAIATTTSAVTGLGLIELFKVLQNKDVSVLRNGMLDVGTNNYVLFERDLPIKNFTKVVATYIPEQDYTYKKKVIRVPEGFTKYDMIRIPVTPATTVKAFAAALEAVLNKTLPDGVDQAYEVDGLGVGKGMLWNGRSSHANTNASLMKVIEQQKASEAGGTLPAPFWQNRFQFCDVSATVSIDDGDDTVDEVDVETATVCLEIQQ
# [3] = target: AMP-activated protein kinase, AMPK (Homo sapiens) (UniProt P54646+O43741+P54619+Q9UGJ0+Q9Y478+Q13131+Q9UGI9); assay: AMP-dependent Kinase enzyme assay. An in vitro enzyme assay that detects ADP turnover that is directly proportional to AMPK activity. This uses naive AMPK that is activated during the assay with MK-8722; assay type: functional; conditions: 30 µM
# [4] = target: Sialic acid-binding Ig-like lectin 9 (Homo sapiens) (UniProt Q9Y336); assay: Hs-Siglec9 ALPHAscreen SOP 20170721; conditions: 10 µM
# Trypanosoma cruzi = assay: Trypanosoma cruzi phosphomannomutase and mannose-1-phosphate guanylyltransferase assay; assay type: functional; conditions: 10 µM
# [5] = target: T2, Arginase-2, mitochondrial (Homo sapiens) (UniProt P78540); assay: in vitro enzyme assay to detect the production of urea directly proportional to the activity of Arginase II; assay type: functional; conditions: 33.3 µM; also: in the data most compounds retested in dose-response had high values
# T2 sequence (whole entry): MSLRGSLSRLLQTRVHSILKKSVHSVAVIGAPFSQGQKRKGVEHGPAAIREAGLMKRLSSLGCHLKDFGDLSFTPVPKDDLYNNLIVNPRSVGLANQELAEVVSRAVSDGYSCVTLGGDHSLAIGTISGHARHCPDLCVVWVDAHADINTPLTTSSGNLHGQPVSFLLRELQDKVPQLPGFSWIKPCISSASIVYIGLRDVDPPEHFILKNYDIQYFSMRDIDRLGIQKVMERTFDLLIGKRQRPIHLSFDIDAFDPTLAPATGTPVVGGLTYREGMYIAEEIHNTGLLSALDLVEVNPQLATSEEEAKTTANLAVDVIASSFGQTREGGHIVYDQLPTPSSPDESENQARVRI
# [6] = target: T3, Proteasome subunit beta (Trypanosoma cruzi) (UniProt O96673); assay: Trypanosoma cruzi proteasome chymotrypsin-like activity (TcProtChymo) assay.; also: in the data most compounds retested in dose-response had high values; assay type: functional; conditions: 9.37 µM
# T3 sequence (whole entry): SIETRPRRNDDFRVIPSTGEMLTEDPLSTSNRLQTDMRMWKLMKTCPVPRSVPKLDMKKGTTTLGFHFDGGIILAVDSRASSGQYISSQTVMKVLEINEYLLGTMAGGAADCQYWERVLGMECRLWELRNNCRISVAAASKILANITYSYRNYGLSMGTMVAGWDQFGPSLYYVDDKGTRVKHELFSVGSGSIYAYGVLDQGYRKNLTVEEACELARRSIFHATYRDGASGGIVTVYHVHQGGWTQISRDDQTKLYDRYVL
# Homo sapiens = species on record: Homo sapiens; assay: To identify inhibition of the IFN signalling (Jak-Stat) pathway via expression of an eGFP reporter gene under the control of an IFN-stimulated response element (ISRE) containing MxA promoter.; assay type: functional; conditions: 30 µM
# [7] = target: T4, Tyrosyl-tRNA synthetase, putative (Trypanosoma cruzi (strain CL Brener)) (UniProt Q4DSP6); assay: Trypanosoma cruzi tyrosyl tRNA synthetase (TcYRS) _High Tyrosine SOP; assay type: functional; conditions: 30 µM; also: in the data most compounds retested in dose-response had high values
# T4 sequence (whole entry): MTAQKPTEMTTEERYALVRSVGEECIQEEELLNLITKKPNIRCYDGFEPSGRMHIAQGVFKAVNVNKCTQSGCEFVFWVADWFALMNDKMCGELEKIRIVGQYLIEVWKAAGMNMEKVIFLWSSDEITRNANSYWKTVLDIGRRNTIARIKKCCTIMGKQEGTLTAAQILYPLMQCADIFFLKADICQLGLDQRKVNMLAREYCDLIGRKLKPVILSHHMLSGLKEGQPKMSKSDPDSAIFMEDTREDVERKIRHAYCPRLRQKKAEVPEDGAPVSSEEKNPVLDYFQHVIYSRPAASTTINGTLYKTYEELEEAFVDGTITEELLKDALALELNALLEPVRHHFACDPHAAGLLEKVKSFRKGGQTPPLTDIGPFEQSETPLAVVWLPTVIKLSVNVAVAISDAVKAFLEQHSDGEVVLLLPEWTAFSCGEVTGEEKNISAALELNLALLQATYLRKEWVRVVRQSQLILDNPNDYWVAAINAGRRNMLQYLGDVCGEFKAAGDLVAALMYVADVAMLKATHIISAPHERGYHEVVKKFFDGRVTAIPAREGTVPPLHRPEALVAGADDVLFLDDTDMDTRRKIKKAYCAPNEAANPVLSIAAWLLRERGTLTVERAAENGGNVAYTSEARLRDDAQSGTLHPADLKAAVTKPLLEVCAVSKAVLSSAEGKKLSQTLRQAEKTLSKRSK
# [8] = target: T4, Tyrosyl-tRNA synthetase, putative (Trypanosoma cruzi (strain CL Brener)); assay: Trypanosoma cruzi tyrosyl tRNA synthetase (TcYRS) SOP; assay type: functional; conditions: 30 µM
# [9] = target: Chromo domain-containing protein 1 (Saccharomyces cerevisiae (strain ATCC 204508 / S288c) (Baker's yeast)) (UniProt P32657); assay: ScCHD-1 Enzyme Inhibition Assay; assay type: functional; conditions: 30 µM; also: in the data most compounds retested in dose-response had high values
# Chromo domain-containing protein 1 (Saccharomyces cerevisiae (strain ATCC 204508 / S288c) (Baker's yeast)), sequence (P32657 whole entry, the tested form may be a part): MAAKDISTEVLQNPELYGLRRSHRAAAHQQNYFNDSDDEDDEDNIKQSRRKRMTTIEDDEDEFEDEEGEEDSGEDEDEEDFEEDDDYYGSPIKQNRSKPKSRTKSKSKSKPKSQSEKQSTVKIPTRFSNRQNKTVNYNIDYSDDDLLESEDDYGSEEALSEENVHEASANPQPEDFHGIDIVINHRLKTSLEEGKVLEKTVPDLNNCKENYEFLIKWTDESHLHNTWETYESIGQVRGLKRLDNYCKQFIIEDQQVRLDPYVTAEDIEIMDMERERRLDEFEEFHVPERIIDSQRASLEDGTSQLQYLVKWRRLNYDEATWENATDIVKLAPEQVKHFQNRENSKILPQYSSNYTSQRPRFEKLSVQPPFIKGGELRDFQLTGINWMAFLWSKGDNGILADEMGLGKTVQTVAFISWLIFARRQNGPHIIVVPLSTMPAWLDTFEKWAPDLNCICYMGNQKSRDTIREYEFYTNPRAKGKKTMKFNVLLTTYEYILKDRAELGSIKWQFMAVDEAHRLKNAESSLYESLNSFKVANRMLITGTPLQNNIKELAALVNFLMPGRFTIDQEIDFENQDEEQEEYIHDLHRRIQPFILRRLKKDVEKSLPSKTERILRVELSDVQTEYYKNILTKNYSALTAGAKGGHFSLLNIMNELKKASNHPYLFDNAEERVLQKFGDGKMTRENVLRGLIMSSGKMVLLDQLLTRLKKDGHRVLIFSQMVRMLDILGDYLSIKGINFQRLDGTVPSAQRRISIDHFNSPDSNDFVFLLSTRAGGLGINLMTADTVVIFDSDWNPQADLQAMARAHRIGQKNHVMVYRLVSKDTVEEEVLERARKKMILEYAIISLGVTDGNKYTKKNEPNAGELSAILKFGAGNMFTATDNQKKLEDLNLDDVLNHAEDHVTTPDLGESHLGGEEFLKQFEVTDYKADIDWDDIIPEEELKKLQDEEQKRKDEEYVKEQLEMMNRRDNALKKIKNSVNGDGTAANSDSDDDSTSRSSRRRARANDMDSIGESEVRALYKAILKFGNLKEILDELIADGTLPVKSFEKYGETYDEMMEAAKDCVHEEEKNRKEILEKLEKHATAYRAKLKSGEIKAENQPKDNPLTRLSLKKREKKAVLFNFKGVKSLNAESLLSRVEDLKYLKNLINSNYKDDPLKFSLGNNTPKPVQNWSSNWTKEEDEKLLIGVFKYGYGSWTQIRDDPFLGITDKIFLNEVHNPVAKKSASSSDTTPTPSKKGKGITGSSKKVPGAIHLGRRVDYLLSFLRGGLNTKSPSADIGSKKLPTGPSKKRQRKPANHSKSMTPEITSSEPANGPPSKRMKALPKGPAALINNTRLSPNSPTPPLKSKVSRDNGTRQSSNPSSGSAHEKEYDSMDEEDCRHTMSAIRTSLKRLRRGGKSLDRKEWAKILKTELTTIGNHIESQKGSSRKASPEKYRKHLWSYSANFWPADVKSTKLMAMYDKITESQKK
# Protein translocase subunit SecA (Escherichia coli (strain K12)), sequence (P10408 whole entry): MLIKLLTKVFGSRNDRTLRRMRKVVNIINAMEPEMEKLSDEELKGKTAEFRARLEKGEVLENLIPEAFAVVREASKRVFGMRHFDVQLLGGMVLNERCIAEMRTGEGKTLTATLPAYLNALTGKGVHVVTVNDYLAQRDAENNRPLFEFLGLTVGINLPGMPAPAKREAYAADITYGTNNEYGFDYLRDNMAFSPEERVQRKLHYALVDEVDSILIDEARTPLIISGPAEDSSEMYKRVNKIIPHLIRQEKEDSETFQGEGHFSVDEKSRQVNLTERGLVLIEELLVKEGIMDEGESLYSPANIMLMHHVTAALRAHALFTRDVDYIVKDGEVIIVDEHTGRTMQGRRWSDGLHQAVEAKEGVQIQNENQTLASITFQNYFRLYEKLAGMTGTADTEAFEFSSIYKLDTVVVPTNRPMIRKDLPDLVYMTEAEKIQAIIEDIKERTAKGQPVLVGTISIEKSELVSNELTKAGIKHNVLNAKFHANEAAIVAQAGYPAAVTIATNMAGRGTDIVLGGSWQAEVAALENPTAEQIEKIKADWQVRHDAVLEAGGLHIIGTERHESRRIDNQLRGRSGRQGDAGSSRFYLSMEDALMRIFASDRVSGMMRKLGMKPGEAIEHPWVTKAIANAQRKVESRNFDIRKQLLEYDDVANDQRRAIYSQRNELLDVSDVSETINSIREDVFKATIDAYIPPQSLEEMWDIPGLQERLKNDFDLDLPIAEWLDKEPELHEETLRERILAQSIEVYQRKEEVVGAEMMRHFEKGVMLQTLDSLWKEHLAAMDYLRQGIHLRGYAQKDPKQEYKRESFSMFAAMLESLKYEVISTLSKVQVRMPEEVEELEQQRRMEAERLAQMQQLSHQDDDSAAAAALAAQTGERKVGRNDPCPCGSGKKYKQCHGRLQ
# Sialic acid-binding Ig-like lectin 9 (Homo sapiens), sequence (Q9Y336 whole entry): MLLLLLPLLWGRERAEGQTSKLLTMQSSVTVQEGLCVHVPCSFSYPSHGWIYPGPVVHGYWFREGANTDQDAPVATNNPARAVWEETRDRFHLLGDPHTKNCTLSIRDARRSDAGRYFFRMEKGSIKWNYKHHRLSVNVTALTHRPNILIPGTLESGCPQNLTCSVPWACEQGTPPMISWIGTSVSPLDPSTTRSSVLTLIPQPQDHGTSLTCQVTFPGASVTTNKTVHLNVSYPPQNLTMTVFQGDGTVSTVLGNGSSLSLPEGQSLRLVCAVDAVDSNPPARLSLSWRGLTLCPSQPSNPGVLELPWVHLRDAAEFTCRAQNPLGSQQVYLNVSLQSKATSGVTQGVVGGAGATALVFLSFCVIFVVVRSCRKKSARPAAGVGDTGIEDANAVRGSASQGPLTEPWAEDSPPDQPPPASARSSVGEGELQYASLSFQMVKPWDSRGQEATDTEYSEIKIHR
Structure (SMILES),Percent Effect [1] [%],Percent Effect [2] [%],Percent Effect [3] [%],Percent Effect [4] [%],Percent Effect (Trypanosoma cruzi) [%],Percent Effect [5] [%],Percent Effect [6] [%],Percent Effect (Homo sapiens) [%],Percent Effect [7] [%],Percent Effect [8] [%],Percent Effect [9] [%]
Cc1nc(NC2CCCC2)cc(C2CCN2C(=O)c2cccnc2)n1 (stereo not given),-4.83,23,7.33,1.33,4.54,-3.48,10.8,12.2,6.45,14.3,-16
COCCN1CCC2(CCCN(C(=O)c3cnoc3C)C2)C1=O (stereo not given),0.295,8.22,3.34,5.08,-6.55,-3.19,12.2,0.796,4.17,3.7,-5.73
Cc1cc(C)n(C2CN(CC(O)c3ccc4c(c3)OCO4)C2)n1 (stereo not given),-2.6,-13,0.139,7.69,3.37,-2.85,4.56,26.7,15.5,12.2,-2.01
Cc1nn(C)c(C)c1NC(=O)CN1CCCC1c1noc(C2CC2)n1 (stereo not given),2.36,13.7,-14.8,1.88,-0.196,3.64,20.6,-0.924,6.45,12.5,-7.02
Cc1nc(CN2C(=O)COC3(CCN(Cc4ccco4)CC3)C2C)cs1 (stereo not given),-3.92,2.74,3.27,2.66,-3.37,-3.19,15.8,2.79,3.12,6.17,-2.61
COc1ccc(-c2nnc(SCC(=O)NCC(C)C)[nH]2)c(OC)c1,-5.51,18.4,1.07,-1.8,4.97,4.73,15.8,12.1,3.19,18.2,-1.07
CCN(C)c1ncnc2c1CCN(Cc1csc(C)n1)CC2,-0.747,8.11,4.65,2.61,-1.07,4.78,25.1,-16.4,6.49,15.4,-2.96
COc1ccc(S(=O)(=O)N2CCC(S(C)(=O)=O)CC2)cc1C,-3.14,7.79,3.88,0.29,4.04,1.94,4.7,-5.43,3.17,11.5,-6.76
O=C(c1ccc(=O)[nH]n1)N1CC(c2nc(Cc3ccccc3)no2)C1,-2.52,8.22,-1.62,7.99,3.33,20.9,14.4,0.0834,6.45,20,-5.6
CO[C@H]1CN(C(=O)c2ccccn2)[C@@H]2CCCO[C@H]12,-0.127,-2.7,2.92,0.754,-2.25,1.59,17.5,0.992,0,5.13,3.83
